PubChem BioAssay (NCATS)
Results filed as inconclusive are left out. Calls of active or inactive are those of the source. Unless noted, the call rests on the fitted dose curve; in most records, active means well fitted curve in either direction with a large enough effect (not every such curve was filed as active); inconclusive means small, poorly fitted or top-dose-only effect, or another doubt; inactive means flat fitted curve, though single readings scatter.

Columns and labels:
[1] = molecular target: Lysosomal acid glucosylceramidase (Homo sapiens) (UniProt P04062); test: Glucocerebrosidase-p2 (AID 348; in the data active means potency below about 10 µM; further: potency means the concentration at half of the fitted maximal effect); settings: purified GBA, blue fluorogenic substrate, 40 min
Chain of Lysosomal acid glucosylceramidase (Homo sapiens) (P04062 whole entry, looked up): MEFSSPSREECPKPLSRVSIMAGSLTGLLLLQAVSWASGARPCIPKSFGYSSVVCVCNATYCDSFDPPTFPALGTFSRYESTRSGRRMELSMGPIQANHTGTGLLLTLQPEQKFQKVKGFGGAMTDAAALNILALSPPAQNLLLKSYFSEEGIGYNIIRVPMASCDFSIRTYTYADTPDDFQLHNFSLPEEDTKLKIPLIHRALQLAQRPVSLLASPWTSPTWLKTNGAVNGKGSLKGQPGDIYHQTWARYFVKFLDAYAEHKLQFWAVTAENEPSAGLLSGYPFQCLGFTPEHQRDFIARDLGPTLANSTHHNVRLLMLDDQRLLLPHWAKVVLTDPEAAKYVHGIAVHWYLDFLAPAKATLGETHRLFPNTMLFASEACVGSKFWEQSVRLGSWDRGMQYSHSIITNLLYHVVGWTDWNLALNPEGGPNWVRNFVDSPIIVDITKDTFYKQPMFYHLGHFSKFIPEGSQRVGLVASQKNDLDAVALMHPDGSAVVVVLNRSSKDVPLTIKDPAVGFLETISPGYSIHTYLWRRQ
Outline: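 Compounds titrated from 0.6 nM upwards against 0.2 nM enzyme in pH 5.9 citric acid/KH2PO4, taurocholate, tween-20; blue fluorogenic substrate 80 uM, 40 min room temperature, stopped and read Ex 365/Em 440 for AC50.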

[2] = AP1 Signaling Pathway (AID 357); settings: ME-180 AP-1-bla reporter, EGF-induced, beta-lactamase ratio, 5 h; at 7.69 µM (top of the series) unless noted;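 further: ME-180 reporter cells stimulated with EGF at its EC50 level; on the % scale 0 is the no-effect control and ±100 the full control effect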
Outline: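 Cells are seeded overnight, exposed to compound titrations and an EC50 level of EGF for 5 hours at 37 °C, then loaded with CCF4 dye for 2.5 hours. Beta-lactamase activity under the AP-1 element is read as a blue/green ratio.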

[3] = molecular target: Cytochrome P450 1A2 (Homo sapiens) (UniProt P05177); test: p450-cyp1a2 (AID 410; calls by dose curve; further: potency means the concentration at half of the fitted maximal effect;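 on activity change, negative = inhibition: -100% = full effect of reference inhibitor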); settings: recombinant CYP1A2, luciferin-ME demethylation, luminescence; series mostly up to 11.4 µM
Chain of Cytochrome P450 1A2 (Homo sapiens) (P05177 whole entry, looked up): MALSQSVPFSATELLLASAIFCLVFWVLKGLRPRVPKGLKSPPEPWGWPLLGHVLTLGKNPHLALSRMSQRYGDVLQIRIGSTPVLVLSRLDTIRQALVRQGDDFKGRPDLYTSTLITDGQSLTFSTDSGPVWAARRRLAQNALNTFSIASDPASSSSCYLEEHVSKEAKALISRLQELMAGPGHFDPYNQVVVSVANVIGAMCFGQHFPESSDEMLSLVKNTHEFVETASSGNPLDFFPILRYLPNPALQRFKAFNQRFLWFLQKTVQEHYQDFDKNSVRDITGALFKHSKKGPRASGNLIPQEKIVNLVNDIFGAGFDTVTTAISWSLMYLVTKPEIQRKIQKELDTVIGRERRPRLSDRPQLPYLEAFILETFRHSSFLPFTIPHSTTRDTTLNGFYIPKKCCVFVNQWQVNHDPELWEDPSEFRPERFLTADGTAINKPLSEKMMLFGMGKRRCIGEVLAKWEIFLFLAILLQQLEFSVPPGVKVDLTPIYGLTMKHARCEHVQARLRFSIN
Outline: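 Human CYP1A2 (20nM) demethylated Luciferin-ME at its Km (100uM) in 100mM KPO4. After 10 min compound preincubation, NADPH regeneration ran the reaction 60 min at room temperature. Luciferin was read by luminescence, normalized to 57 uM furafylline.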

[4] = NFAT Signaling Pathway (AID 444); settings: Jurkat NFAT-bla M1, carbachol, beta-lactamase ratio, 5 h; at 7.69 µM (top of the series) unless noted;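 further: carbachol stimulus at about its EC50 of 1 µM final; on the % scale 0 is the no-effect control and ±100 the full control effect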
Outline: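 Read-out: CCF4 FRET ratio (460 nm/530 nm) after 1 h RT dye loading, used for %activity and AC50 from titration series. Cells: Jurkat NFAT-β-lactamase/M1 line, treated with compound plus 1 uM carbachol for 5 h, 37 °C.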

[5] = molecular target: Glucocorticoid receptor (Homo sapiens) (UniProt P04150); test: GR-GFP Redistribution (AID 450;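 active means compounds whose dose series gives a full or clear partial fitted curve of increased nuclear translocation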; further: potency means the concentration at half of the fitted maximal effect); settings: U2OS GR-GFP nuclear translocation, laser cytometry, 2 h
Chain of Glucocorticoid receptor (Homo sapiens) (P04150 whole entry, looked up, the tested form may be a part): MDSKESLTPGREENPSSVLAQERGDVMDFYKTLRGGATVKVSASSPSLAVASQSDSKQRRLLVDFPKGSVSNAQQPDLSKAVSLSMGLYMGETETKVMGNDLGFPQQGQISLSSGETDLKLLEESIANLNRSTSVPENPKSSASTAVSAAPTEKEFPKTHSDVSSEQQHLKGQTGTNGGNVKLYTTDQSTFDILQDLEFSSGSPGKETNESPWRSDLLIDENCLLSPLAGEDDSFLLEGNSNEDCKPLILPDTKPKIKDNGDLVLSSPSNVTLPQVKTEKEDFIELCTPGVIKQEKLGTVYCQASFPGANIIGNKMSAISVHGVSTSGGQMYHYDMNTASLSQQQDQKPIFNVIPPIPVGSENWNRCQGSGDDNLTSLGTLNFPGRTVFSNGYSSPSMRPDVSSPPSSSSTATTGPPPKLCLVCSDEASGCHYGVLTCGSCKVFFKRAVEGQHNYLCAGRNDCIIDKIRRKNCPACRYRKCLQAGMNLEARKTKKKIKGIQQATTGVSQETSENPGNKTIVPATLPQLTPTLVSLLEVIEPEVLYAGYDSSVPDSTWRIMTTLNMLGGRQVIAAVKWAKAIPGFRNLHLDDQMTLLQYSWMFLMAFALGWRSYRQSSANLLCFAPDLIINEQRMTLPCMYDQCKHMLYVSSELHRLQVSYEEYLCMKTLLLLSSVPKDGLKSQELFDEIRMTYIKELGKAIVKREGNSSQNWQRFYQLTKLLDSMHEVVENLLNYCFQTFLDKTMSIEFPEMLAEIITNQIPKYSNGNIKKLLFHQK

[6] = molecular target: Glucocorticoid receptor (Homo sapiens) (UniProt P04150); test: GR-EFC Redistribution (AID 451; calls by dose curve; further: potency means the concentration at half of the fitted maximal effect); settings: CHO-K1 GR-EFC translocation, beta-gal luminescence, 2 h
Outline: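 Translocation of GR-ED fusion to nuclear EA restores b-gal, read by luminescence after 1 h room-temperature detection. Engineered CHO-K1 biosensor cells, 1,000/well, exposed 2 h at 37 C to titrations up to 46 uM final.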

[7] = molecular target: Mitogen-activated protein kinase 10 (Mus musculus) (UniProt Q61831); test: JNK3 AlphaScreen Assay (AID 530); settings: JNK3 lysate, c-Jun phosphorylation; series mostly up to 11.4 µM;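 further: kinase came from lysate of stimulated human HepG2 cells; signal reports phosphorylation of biotinylated GST-cJun 1-79 at Ser73 with 10 µM ATP; on the % scale 0 is the no-effect control and ±100 the full control effect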
Outline: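 Room-temperature AlphaScreen kinase assay; pre-activated HepG2 lysate as JNK3 source, biotin-GST-cJun(1-79) substrate, 10 uM ATP, compound 15 min preincubation.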

[8] = molecular target: 3',5'-cyclic-AMP phosphodiesterase 4B (Homo sapiens) (UniProt Q07343); test: qHTS Assay for Inhibitors of PDE-IV (AID 607; active means well fitted activation curve with a large enough effect in the main read-out, with a control signal flat, not every such curve was filed as active; further: % of control where 0% means no effect); settings: HEK293 ACTOne CNG channel cells, membrane potential fluorescence; series mostly up to 22.9 µM
Chain of 3',5'-cyclic-AMP phosphodiesterase 4B (Homo sapiens) (Q07343 whole entry, looked up): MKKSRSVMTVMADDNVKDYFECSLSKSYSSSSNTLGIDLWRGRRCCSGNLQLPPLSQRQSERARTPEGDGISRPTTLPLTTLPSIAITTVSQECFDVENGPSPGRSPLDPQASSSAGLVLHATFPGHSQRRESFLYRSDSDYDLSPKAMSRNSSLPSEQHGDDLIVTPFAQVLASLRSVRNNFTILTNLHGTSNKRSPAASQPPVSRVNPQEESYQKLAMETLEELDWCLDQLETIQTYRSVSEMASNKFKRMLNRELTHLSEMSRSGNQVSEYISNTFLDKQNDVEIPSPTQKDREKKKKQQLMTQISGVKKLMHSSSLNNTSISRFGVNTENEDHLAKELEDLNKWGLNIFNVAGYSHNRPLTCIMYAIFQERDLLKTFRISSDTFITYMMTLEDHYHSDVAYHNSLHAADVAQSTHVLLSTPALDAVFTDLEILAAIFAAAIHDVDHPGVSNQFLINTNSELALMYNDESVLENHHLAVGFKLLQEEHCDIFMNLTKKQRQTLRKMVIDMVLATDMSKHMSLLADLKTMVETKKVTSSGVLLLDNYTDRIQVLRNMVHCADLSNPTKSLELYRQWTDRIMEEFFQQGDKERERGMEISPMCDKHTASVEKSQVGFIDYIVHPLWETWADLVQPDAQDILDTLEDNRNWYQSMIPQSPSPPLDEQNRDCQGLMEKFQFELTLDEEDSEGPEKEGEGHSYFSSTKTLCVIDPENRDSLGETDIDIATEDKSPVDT
Outline: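 ACTOne HEK293 cells carry a modified cAMP-gated CNG channel and express endogenous PDE4; plated 1000 cells/well, compounds up to 22.9 uM final. Membrane-potential dye fluorescence (ex 535/em 590) was read; parental cells received 10 uM forskolin + 100 uM RO 20-1724.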

[9] = molecular target: Cytochrome P450 2C19 (Homo sapiens) (UniProt P33261); test: qHTS Assay for Inhibitors and Substrates of Cytochrome P450 2C19 (AID 899; active means well fitted curve in the direction sought with a large enough effect; an effect the other way counts as inactive or inconclusive; further: nearly all actives have a fitted effect of over 60% in size; further: potency means the concentration at half of the fitted maximal effect); settings: recombinant CYP2C19, luciferin-H EGE luminescence; series mostly up to 11.4 µM
Chain of Cytochrome P450 2C19 (Homo sapiens) (P33261 whole entry, looked up): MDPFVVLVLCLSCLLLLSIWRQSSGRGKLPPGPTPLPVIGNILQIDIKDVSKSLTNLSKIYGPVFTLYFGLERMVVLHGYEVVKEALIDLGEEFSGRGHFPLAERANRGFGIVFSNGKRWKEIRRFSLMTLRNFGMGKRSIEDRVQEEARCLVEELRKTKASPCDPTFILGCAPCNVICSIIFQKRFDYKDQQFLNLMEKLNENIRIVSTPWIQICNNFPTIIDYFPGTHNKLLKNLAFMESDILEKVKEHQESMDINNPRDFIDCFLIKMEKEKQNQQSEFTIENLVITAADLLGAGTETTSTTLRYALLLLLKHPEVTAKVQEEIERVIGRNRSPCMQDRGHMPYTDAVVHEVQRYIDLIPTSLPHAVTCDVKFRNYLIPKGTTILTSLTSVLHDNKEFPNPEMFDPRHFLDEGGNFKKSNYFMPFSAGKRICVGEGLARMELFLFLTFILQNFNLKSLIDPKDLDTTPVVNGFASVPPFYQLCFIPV
Outline: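 Luminescence readout of luciferin formed from 10uM Luciferin-H EGE (KM level) by 5 nM CYP2C19 in 50mM KPO4. 60 min NADPH-driven reaction at 37C after 10 min compound preincubation; data scaled to 57uM ketoconazole inhibition.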

[10] = molecular target: Cytochrome P450 3A4 (Homo sapiens) (UniProt P08684); test: qHTS Assay for Activators of Cytochrome P450 3A4 (AID 885; active means well fitted curve in the direction sought with a large enough effect; an effect the other way counts as inactive or inconclusive; further: nearly all actives have a fitted effect of over 65% in size); settings: recombinant CYP3A4, Luciferin-PPXE luminescence, 60 min; series mostly up to 11.4 µM
Chain of Cytochrome P450 3A4 (Homo sapiens) (P08684 whole entry, looked up): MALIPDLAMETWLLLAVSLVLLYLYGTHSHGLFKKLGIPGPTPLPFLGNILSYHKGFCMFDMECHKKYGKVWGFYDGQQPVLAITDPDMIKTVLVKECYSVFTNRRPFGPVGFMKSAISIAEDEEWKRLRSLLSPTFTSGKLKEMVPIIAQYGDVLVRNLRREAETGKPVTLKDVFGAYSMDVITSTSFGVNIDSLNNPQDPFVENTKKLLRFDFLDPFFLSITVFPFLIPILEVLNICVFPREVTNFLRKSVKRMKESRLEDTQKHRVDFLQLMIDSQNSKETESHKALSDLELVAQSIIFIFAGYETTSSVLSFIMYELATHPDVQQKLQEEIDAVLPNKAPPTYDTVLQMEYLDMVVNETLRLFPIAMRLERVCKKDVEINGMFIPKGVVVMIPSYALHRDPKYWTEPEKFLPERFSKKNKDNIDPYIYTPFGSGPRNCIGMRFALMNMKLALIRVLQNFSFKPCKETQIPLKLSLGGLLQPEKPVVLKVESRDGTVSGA
Outline: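 20nM CYP3A4 + 25uM Luciferin-PPXE (=KM), 200mM KPO4; cpd 10 min RT; NADPH regen, 60 min RT; stop w/ detection buffer, 20 min; luminescence. Normalized to 57 uM ketoconazole.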

[11] = Stat Signaling Pathway (AID 446); settings: ME-180 SIE beta-lactamase reporter, IL-6 stimulated, 5 h; at 7.69 µM (top of the series) unless noted;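 further: ME-180 cervical cancer cells given 40 pM IL-6 alongside compound; SIE-controlled beta-lactamase reporter measured as 460/530 nm FRET emission ratio; on the % scale 0 is the no-effect control and ±100 the full control effect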
Outline: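 ME-180 SIE-bla cells; overnight plating; cpd + IL-6 40 pM, 5 h, 37 C; LiveBLAzer 2.5 h RT; 460/530 nm emission ratio. Normalized to 300 pM IL-6 and 125 nM JAK inhibitor controls.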

[12] = molecular target: Cytochrome P450 2C9 (Homo sapiens) (UniProt P11712); test: qHTS Assay for Inhibitors and Substrates of Cytochrome P450 2C9 (AID 883; active means well fitted curve in the direction sought with a large enough effect; an effect the other way counts as inactive or inconclusive; further: potency means the concentration at half of the fitted maximal effect; nearly all actives have a fitted effect of over 60% in size); settings: recombinant CYP2C9, luciferin-H luminescence, 60 min; series mostly up to 11.4 µM
Chain of Cytochrome P450 2C9 (Homo sapiens) (P11712 whole entry, looked up): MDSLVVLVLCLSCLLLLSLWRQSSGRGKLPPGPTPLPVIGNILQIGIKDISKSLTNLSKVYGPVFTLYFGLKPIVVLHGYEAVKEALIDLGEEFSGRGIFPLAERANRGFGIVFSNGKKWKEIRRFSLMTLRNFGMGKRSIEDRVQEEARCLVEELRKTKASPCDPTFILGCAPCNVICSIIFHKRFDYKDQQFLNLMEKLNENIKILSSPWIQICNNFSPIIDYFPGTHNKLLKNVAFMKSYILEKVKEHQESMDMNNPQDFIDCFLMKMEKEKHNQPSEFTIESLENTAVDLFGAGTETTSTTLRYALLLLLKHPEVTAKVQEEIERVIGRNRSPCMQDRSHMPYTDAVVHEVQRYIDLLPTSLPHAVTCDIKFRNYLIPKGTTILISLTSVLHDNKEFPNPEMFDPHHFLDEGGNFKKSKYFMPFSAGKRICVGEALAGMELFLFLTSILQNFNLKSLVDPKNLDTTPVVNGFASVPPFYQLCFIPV
Outline: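 Luminescent read-out of deoxyluciferin hydroxylation, normalized to 57uM sulphaphenazole (AC100). Reaction: 10nM enzyme, 100uM Luciferin-H (equal to KM), 25mM KPO4, 10 min compound preincubation, then 60 min with NADPH regeneration, both at 37C.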

[13] = molecular target: Cytochrome P450 2D6 (Homo sapiens) (UniProt P10635); test: qHTS Assay for Inhibitors and Substrates of Cytochrome P450 2D6 (AID 891; active means well fitted curve in the direction sought with a large enough effect; an effect the other way counts as inactive or inconclusive; further: potency means the concentration at half of the fitted maximal effect; nearly all actives have a fitted effect of over 60% in size); settings: recombinant CYP2D6, luciferin-ME EGE luminescence; series mostly up to 11.4 µM
Chain of Cytochrome P450 2D6 (Homo sapiens) (P10635 whole entry, looked up): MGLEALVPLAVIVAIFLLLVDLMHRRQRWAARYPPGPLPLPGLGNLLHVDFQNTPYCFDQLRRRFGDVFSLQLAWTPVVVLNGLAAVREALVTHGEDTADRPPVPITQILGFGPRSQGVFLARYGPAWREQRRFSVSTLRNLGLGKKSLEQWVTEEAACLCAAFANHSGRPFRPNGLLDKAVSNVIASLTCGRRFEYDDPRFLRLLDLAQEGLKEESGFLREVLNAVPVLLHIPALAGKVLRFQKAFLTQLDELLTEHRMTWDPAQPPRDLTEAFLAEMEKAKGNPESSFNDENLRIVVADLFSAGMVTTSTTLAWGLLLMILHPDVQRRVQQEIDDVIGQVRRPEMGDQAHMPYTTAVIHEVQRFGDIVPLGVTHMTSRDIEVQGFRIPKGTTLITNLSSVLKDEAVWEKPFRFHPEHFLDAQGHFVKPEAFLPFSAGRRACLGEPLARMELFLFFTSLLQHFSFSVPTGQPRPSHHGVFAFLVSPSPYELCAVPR
Outline: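 Human CYP2D6 (5 nM) with 30 uM Luciferin-ME EGE (at Km) in 100 mM KPO4, compound preincubated 10 min, then NADPH regeneration system for 60 min at room temperature. Luciferin read by luminescence; normalized to 1.43 uM quinidine.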

[14] = molecular target: Cytochrome P450 3A4 (Homo sapiens) (UniProt P08684); test: qHTS Assay for Inhibitors and Substrates of Cytochrome P450 3A4 (AID 884; active means well fitted curve in the direction sought with a large enough effect; an effect the other way counts as inactive or inconclusive; further: potency means the concentration at half of the fitted maximal effect; nearly all actives have a fitted effect of over 50% in size); settings: recombinant CYP3A4, Luciferin-PPXE luminescence; series mostly up to 57.1 µM
Outline: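 20 nM human CYP3A4 with 25 uM Luciferin-PPXE (at KM) in 200 mM KPO4, preincubated 10 min with compound; NADPH regeneration started a 60 min RT reaction. Luciferin detected by luminescence, normalized to 57 uM ketoconazole as full inhibition.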

O=c1c[n+](CCCC[n+]2cc(=O)o[nH]2)[nH]o1
inactive: Potency [1] > 11.4 µM | activity change, negative = inhibition [2] 4.96% | Potency [3] | activity change, negative = inhibition [4] -11% | Potency [5] > 46 µM | Potency [6] > 9.22 µM | Potency [7] | Potency [8] | Potency [9]

Cc1nc2cnc(N3CCNCC3)nc2n(-c2ccccc2)c1=O
active: Potency [3] 10 µM
inactive: Potency [1] > 11.4 µM | activity change, negative = inhibition [2] -4.43% | activity change, negative = inhibition [4] 1.83% | Potency [5] > 9.22 µM | Potency [6] > 46 µM | Potency [7] | Potency [8] | Potency [10]

O=C(CSc1nc2ccccc2s1)c1sc2sc3ccccc3[n+]2c1O
inactive: Potency [1] > 11.4 µM | activity change, negative = inhibition [2] -9.47% | activity change, negative = inhibition [4] 6.64% | Potency [5] > 46 µM | Potency [7] | Potency [8]
active: Potency [3] 5.01 µM

CC(=O)N[C@@H]1CONC1=O
inactive: Potency [1] > 11.4 µM | activity change, negative = inhibition [2] 10.9% | Potency [3] | activity change, negative = inhibition [4] 5.02% | Potency [5] > 46 µM | Potency [7] | Potency [8]

O=C(O)C[C@H](S)C(=O)O
inactive: Potency [1] > 11.4 µM | activity change, negative = inhibition [2] -3.09% | Potency [3] | activity, negative = inhibition [11] -8.04% | Potency [5] > 46 µM | Potency [6] > 9.22 µM | Potency [7] | Potency [8]

O=C(c1cc(Br)ccc1O)c1cc(Br)ccc1O
inactive: Potency [1] > 11.4 µM | activity change, negative = inhibition [2] -21.4% | activity, negative = inhibition [11] -28% | Potency [5] > 46 µM | Potency [6] > 9.22 µM | Potency [7] | Potency [8]
active: Potency [3] 1 µM

COC(=O)CC[C@@H](C)[C@H]1CC[C@H]2[C@H]3CC[C@H]4C[C@@H]5CC[C@@]4(C)C3(O5)[C@@H](Br)[C@@H](Br)[C@@]12C
active: Potency [12] 2.51 µM
inactive: Potency [1] > 11.4 µM | activity change, negative = inhibition [2] 21.4% | Potency [3] | activity change, negative = inhibition [4] 8.56% | Potency [5] > 46 µM | Potency [6] > 9.22 µM | Potency [8] | Potency [10]

O=c1c(-c2cccs2)nc2cnc(Oc3ccccc3)nc2n1C1CC1
inactive: Potency [1] > 11.4 µM | activity change, negative = inhibition [2] -6.67% | activity change, negative = inhibition [4] 22.4% | Potency [5] > 9.22 µM | Potency [6] > 46 µM | Potency [8]
active: Potency [3] 2.51 µM | Potency [12] 3.16 µM

CC1(CC(=O)O)O[C@H]2CCCCC[C@H]2O1 (some centres undefined) (tested in a mixture with another compound)
inactive: Potency [1] > 11.4 µM | activity change, negative = inhibition [2] 8.96% | Potency [3] | activity change, negative = inhibition [4] -4.93% | Potency [5] > 46 µM | Potency [6] > 9.22 µM | Potency [7] | Potency [8] | Potency [10]

O=C(O)C[n+]1ccccc1
inactive: Potency [1] > 11.4 µM | activity change, negative = inhibition [2] -3.27% | Potency [3] | activity change, negative = inhibition [4] -24% | Potency [7] | Potency [8]

CCN(CC)CC[n+]1ccc2c(C)c3[nH]c4ccc(O)cc4c3c(C)c2c1
active: Potency [3] 3.16 µM
inactive: Potency [1] > 11.4 µM | activity change, negative = inhibition [2] 0.748% | activity, negative = inhibition [11] 26.1% | Potency [5] > 46 µM | Potency [6] > 9.22 µM | Potency [7]

Cc1cc(=Nc2ccc3c(c2)c(N)cc(C)[n+]3C)nc(N)n1C
inactive: Potency [1] > 11.4 µM | activity change, negative = inhibition [2] -3.85% | activity change, negative = inhibition [3] -5.3% [at 2.29 µM] | activity, negative = inhibition [11] -8.63% | Potency [5] > 46 µM | Potency [6] > 9.22 µM | Potency [7] | Potency [8]

Sc1ccc2ccccc2c1CNCc1ccccc1
inactive: Potency [1] > 11.4 µM | activity change, negative = inhibition [2] 12.3% | activity change, negative = inhibition [4] -0.525% | Potency [5] > 46 µM | Potency [6] > 9.22 µM | Potency [7] | Potency [8]
active: Potency [3] 1.26 µM | Potency [13] 1.26 µM

COc1ccccc1CCn1c(=O)c(-c2ccc(F)cc2)nc2cncnc21
active: Potency [3] 1 µM | Potency [12] 3.98 µM | Potency [14] 3.98 µM | Potency [9] 0.316 µM
inactive: Potency [1] > 11.4 µM | activity change, negative = inhibition [2] -8.06% | activity change, negative = inhibition [4] -26.6% | Potency [5] > 9.22 µM | Potency [6] > 46 µM | Potency [7] | Potency [10]

CN(CCc1ccccn1)c1ccc2c(c1)C(=O)c1ccccc1-2
inactive: Potency [1] > 2.29 µM | activity change, negative = inhibition [2] 7.03% | activity change, negative = inhibition [4] 0.0317% | Potency [5] > 46 µM | Potency [6] > 9.22 µM | Potency [8] | Potency [10]
active: Potency [3] 0.158 µM | Potency [14] 3.16 µM

O=C(O)/C=C\c1c2ccc(=O)c(O)c-2oc2c(O)c(O)ccc12
inactive: Potency [1] > 11.4 µM | activity change, negative = inhibition [2] -8.29% | activity change, negative = inhibition [3] -19.8% [at 2.29 µM] | activity change, negative = inhibition [4] 2.25% | Potency [5] > 46 µM | Potency [6] > 9.22 µM | Potency [8]

Cc1c2cc[n+](CCN3CCCCC3)cc2c(C)c2c1[nH]c1ccc(O)cc12
active: Potency [3] 2.51 µM
inactive: Potency [1] > 11.4 µM | activity change, negative = inhibition [2] 9.2% | activity, negative = inhibition [11] 17.1% | Potency [5] > 46 µM | Potency [6] > 9.22 µM | Potency [7] | Potency [8]
